These results are taken from PubChem BioAssay (NCATS).

In test [1] the target is Rap guanine nucleotide exchange factor 3 (Homo sapiens) (UniProt O95398). Nature of the test: Confirmatory qHTS for antagonist of cAMP-regulated guanine nucleotide exchange factor 3 (EPAC1) (AID 1645880). Further: nearly all actives have a fitted effect of over 55% in size. Further: potency means the concentration at half of the fitted maximal effect.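 On activity, negative = inhibition: plate controls were DMSO only for no effect and full effect of the ATA control for full effect.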 The settings on record: EPAC1 Rap1B-BODIPY-GDP exchange, fluorescence; activity, negative = inhibition: at 115 µM (top of the series). A digest of the protocol: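 Released BODIPY-GDP fluoresces less than Rap1-bound BODIPY-GDP; the signal is followed at 480/540 nm at 5-min intervals over 30 min, after 5 min at room temperature. Reactions contain 100 nM EPAC1, 250 nM RAP1B-BODIPY-GDP and 50 uM GDP; results are normalized to ATA and DMSO.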
Chain of Rap guanine nucleotide exchange factor 3 (Homo sapiens) (O95398 whole entry, looked up): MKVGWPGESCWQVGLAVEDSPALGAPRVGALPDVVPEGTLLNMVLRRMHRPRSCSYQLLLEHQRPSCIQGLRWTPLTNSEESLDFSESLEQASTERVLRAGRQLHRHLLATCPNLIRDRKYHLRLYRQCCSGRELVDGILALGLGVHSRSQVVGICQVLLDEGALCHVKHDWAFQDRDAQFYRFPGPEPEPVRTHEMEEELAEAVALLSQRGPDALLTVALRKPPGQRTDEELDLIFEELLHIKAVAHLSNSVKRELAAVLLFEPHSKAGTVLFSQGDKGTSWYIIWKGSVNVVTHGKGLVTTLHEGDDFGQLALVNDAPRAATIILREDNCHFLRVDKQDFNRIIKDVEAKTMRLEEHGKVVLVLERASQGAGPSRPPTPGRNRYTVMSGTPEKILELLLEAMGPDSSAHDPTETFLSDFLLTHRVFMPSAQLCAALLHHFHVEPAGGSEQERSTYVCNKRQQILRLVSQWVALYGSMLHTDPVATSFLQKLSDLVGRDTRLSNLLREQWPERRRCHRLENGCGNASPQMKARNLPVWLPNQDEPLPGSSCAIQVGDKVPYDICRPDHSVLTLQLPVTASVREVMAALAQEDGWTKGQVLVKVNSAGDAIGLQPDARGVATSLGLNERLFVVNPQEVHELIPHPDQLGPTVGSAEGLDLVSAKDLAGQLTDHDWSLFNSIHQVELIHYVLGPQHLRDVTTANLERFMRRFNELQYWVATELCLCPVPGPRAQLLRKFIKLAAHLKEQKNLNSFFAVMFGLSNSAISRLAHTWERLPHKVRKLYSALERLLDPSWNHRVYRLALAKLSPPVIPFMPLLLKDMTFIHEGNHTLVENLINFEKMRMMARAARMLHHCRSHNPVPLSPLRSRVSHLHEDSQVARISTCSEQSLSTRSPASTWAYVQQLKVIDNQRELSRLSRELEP

Test [2] concerns the target Rap guanine nucleotide exchange factor 4 (Homo sapiens) (UniProt Q8WZA2). As to the kind of experiment: Confirmatory qHTS for antagonist of cAMP-regulated guanine nucleotide exchange factor 4 (EPAC2) (AID 1645885; further: nearly all actives have a fitted effect of over 25% in size; further: potency means the concentration at half of the fitted maximal effect; on activity change, negative = inhibition: on the % scale 0 is the no-effect control and ±100 the full control effect). (In qHTS, concentration-response curves come from the screen itself.)
Test [3] addresses Rap guanine nucleotide exchange factor 3 (Homo sapiens) (UniProt O95398). As to the kind of experiment: Counterscreen qHTS for antagonist of cAMP-regulated guanine nucleotide exchange factor 3 (EPAC1) (AID 1645888). Further: % of control where 0% means no effect. A digest of the protocol:
(§1)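 Rap1B–BODIPY-GDP (250 nM) with 50 uM GDP; compounds pin-transferred to 9.74 nM–152 uM final (activator) or from 7.32 nM upwards (inhibitor). Fluorescence Ex/Em 480/540 nm read at 5 and 30 min, then after adding cAMP or buffer, at room temperature.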
(The purpose of a counterscreen is to sort out artefacts and off-target activity.)

Test [4] has the same target. Nature of the test: Counterscreen qHTS for agonist of cAMP-regulated guanine nucleotide exchange factor 3 (EPAC1) (AID 1645889). Further: nearly all actives have a fitted effect of over 40% in size. Further: potency means the concentration at half of the fitted maximal effect. In a few lines:
as §1

In test [5] the target is Tumor susceptibility gene 101 protein (Homo sapiens) (UniProt Q99816). Nature of the test: qHTS Assay for Iinhibitors of HIV-1 Budding by Blocking the Interaction of PTAP/TSG101: Hit Validation (AID 651600). Further: potency means the concentration at half of the fitted maximal effect; nearly all actives have a fitted effect of over 70% in size. A digest of the protocol:
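Fluorescence polarization binding assay: Tsg101 binding domain (10 uM final) pre-dispensed with compounds, then FITC-labeled PTAP-motif peptide (50 nM final) added; 20 min at r.t. in HEPES pH 7.5 buffer with NaCl, Tween 20, EDTA, TCEP.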

Records with an inconclusive call do not appear. Values without a mark were called inactive. The source made the active and inactive calls. The call rests on the fitted dose curve; in most records, active means well fitted curve in the direction sought with a large enough effect; inconclusive means small, poorly fitted or top-dose-only effect, or another doubt; inactive means no such curve, though single readings can be large; an effect the other way counts as inactive or inconclusive.

Chain of Rap guanine nucleotide exchange factor 4 (Homo sapiens) (Q8WZA2 whole entry, looked up): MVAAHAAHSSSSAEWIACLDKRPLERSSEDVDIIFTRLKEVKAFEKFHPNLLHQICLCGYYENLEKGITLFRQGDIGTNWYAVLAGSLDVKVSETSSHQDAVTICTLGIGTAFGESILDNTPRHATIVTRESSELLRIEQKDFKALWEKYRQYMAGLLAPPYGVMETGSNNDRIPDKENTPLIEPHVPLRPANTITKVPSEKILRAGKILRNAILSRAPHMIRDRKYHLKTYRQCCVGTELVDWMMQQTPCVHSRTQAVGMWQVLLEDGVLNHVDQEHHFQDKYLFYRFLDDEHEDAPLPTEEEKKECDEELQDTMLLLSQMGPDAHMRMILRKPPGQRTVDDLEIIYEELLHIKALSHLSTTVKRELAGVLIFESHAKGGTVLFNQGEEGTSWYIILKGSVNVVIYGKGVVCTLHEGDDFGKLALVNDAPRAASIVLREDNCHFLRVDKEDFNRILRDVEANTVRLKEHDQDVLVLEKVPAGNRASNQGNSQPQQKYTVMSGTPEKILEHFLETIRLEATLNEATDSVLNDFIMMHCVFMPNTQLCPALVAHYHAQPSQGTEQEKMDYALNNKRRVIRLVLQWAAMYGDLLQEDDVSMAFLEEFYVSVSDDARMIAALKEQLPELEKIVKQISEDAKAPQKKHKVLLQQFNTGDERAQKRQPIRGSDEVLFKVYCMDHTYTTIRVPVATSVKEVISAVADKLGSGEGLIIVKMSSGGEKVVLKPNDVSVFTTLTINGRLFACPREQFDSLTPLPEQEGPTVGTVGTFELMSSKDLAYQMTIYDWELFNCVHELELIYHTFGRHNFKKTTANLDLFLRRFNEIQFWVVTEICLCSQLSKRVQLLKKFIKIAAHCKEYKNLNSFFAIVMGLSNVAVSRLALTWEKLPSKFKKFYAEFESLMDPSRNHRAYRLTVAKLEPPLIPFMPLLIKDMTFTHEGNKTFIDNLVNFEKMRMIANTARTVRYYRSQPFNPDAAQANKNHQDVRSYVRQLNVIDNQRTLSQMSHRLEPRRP
Chain of Tumor susceptibility gene 101 protein (Homo sapiens) (Q99816 whole entry, looked up, the tested form may be a part): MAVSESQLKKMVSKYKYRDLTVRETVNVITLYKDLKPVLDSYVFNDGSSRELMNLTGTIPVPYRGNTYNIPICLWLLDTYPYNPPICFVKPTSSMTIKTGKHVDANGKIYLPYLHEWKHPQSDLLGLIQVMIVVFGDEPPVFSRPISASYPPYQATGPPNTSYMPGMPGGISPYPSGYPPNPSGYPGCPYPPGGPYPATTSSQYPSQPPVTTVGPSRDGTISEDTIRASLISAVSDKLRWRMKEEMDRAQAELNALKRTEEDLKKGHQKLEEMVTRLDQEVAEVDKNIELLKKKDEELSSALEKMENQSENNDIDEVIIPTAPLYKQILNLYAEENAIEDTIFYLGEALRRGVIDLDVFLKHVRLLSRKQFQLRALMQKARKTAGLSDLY

Turning to `Oc1ccc(N=Cc2sc3ccccc3c2Cl)cc1`, the Potency result in test [1], in test [2], in test [3] and in test [4] was “inactive” in each case.

Regarding `O=C1CCN2C=Nc3cccc4ccc1c2c34`, the Potency in test [5] was 6.51 µM (active); in test [4], 11.2 µM (active). For the same compound, the Potency result in test [1] and in test [2] was “inactive” in each case. Besides, in test [3], the activity change, negative = inhibition was 142% [at 30.8 µM].

As to `CCCCn1c(=O)[nH]c2nc3cc(N)ccc3nc2c1=O`, the Potency is 6.51 µM (active) in test [5] and 12.6 µM (active) in test [4]. In addition, the Potency entry in test [1] and in test [2] was “inactive” each time. Moreover, in test [3], the activity change, negative = inhibition is 79.1% [at 30.8 µM].

`O=S(=O)(c1ccc(Cl)c2ccccc12)N1CCCC1`: the Potency entry in test [1], in test [2], in test [3] and in test [4] was “inactive” in each case.

`CC(C)CCN1C(=O)c2cccc3c(N)ccc(c23)C1=O`: the values for the Potency in test [5] and in test [4] were 16.3 µM (active) and 12.6 µM (active), respectively. For the same compound, the Potency result in test [1] and in test [2] was “inactive” throughout. Moreover, the activity change, negative = inhibition in test [3] is 154% [at 30.8 µM].

In the case of `CCN1CCN(c2ccc(S(=O)(=O)N3CCCCC3)cc2NC(=O)c2cccc(OC(F)F)c2)CC1`, the Potency entry in test [1], in test [2], in test [3] and in test [4] was “inactive” each time.

Regarding `COc1ccc(NC(=O)NS(=O)(=O)c2ccc(C)cc2)cn1`, the Potency entry in test [1], in test [2] and in test [3] was “inactive” throughout. In test [4], the Potency is 63.1 µM (active).

Regarding `O=C1C=C(c2c(O)ccc3ccccc23)c2ccccc2C1=O`, the Potency in test [1] was 67.5 µM (active); in test [2], 47.8 µM (active); in test [4], 35.5 µM (active). In addition, the Potency entry in test [3] is “inactive”.

`O=C(NCCOc1ccccc1F)c1ccccc1SCc1ccc(F)cc1`: the Potency entry in test [1], in test [3] and in test [4] was “inactive” each time. The Potency in test [2] was 10.7 µM (active).

`CC[n+]1ccc(/C=C/c2c[nH]c3ccccc23)cc1`: the Potency result in test [1], in test [2] and in test [3] was “inactive” each time. For the same compound, the Potency in test [4] is 44.7 µM (active).

As to `N#Cc1cc(Br)ccc1N=C1CCCN1c1ccccc1`, the Potency result in test [1], in test [3] and in test [4] was “inactive” each time. In test [2], the Potency was 3.01 µM (active).

Regarding `O=C1CC2(CCN(S(=O)(=O)c3ccccc3F)CC2)Oc2ccccc21`, the Potency entry in test [1], in test [2] and in test [3] was “inactive” each time. For the same compound, in test [4], the Potency was 10 µM (active).

For `COC(=O)c1ccc(Cn2nc(-c3cc(C)ccc3C)ccc2=O)cc1`, the Potency result in test [1], in test [2], in test [3] and in test [4] was “inactive” each time.
